Entries with a potency or affinity are not part of this list. The source made the active and inactive calls.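 Rule for the calls: active = compounds whose fitted half-maximal drop in cell ATP occurs at no more than twice the top tested dose; inconclusive = flat moderate signal drop, or unreliable curve fit; inactive = the rest.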

The assay is described as follows: A375 melanoma cell cytotoxicity, dose response, counter-screen for MITF inhibitor project, CellTiter-Glo luminescence, dry powder, set 7 (AID 624490). The following applies: A375 viability, ATP luminescence (CellTiter-Glo), 24 h; series mostly up to 35 µM; activity change, negative = cytotoxicity: at the top concentration.
As for `NC1=C(NS(=O)(=O)c2ccc(Br)cc2)C(=O)c2ccccc2C1=O`, the “activity change, negative = cytotoxicity” value was 1.24% (inactive). Consider `NC1=C(NS(=O)(=O)c2ccc(Br)s2)C(=O)c2ccccc2C1=O`, for which the “activity change, negative = cytotoxicity” value is 3.52% (inactive). The figure for `O=C1C(Nc2ccccc2)=C(c2ccccc2)C(=O)c2ccccc21` is -0.601% (inactive).

Source of the values: PubChem BioAssay AID624490 (Broad Institute, 2012).
